Consider 40 compounds from PubChem BioAssay (NCI).

About 79,000 compounds went through this panel and 15% of them were active in at least one assay; those are over-represented in the sample as a whole. Unmarked numbers belong to inactive results. Activity calls are given as the source filed them. Cut-off read from the data, not from the text of the source: active = growth inhibition above about 70%; inactive = the rest.

A short description of one assay: NCI Yeast Anticancer Drug Screen. Data for the rad50 strain (AID 155).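 Note: 0% = growth of vehicle-only cultures of the same strain.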 The settings on record: S. cerevisiae rad50 strain growth inhibition; at 50.0 µM; stronger effect = higher value. Summed up:
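Cells are treated with compound, grown, and their growth is then scored against vehicle-only cultures of the same repair-deficient yeast strain.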
For the compound `CN(C)CCSc1nc2ccccc2o1`, the growth inhibition is 12.2%.
Still for that read-out and setting: in the case of `COC(=O)[C@H](Cc1c[nH]c2ccccc12)NP(=O)(OCCC#N)OCC1OC(n2cc(C)c(=O)[nH]c2=O)CC1N=[N+]=[N-]` (stereo not given in full) it was -13.6%.
Same read-out and setting: in the case of `CCOC1C=CCCO1` (stereo not given) it was 20%.
Same read-out and setting: the value for `CC(C)(C)[Si](C)(C)OCC1OC(n2cc(I)c(=O)[nH]c2=O)C(O[Si](C)(C)C(C)(C)C)C1O[Si](C)(C)C(C)(C)C` (stereo not given) was -19.2%.
`CCCCCCCCCCCC(=O)N(CCOC(=O)c1ccccc1)CCc1ccccc1`: the growth inhibition was 32.6%.
As to `Cc1cc(C)nc(NS(=O)(=O)c2ccc(NC(=O)c3ccncc3)cc2)n1`, the growth inhibition was -7.75%.
In the case of `O=C(OCc1ccccc1)N(CCCCN(CCCNC(=O)C(F)(F)F)C(=O)OCc1ccccc1)CCCNC(=O)C(F)(F)F`, the growth inhibition was -14.8%.
In the case of `COc1ccc(CC[n+]2cccc(/C(=N/O)c3ccccc3)c2)cc1OC`, the growth inhibition was 46.9%.
The same measure, in the same setting: in the case of `CC(=O)Oc1cccc2cc3cc(C)cc(OC(C)=O)c3c(OC(C)=O)c12` it was -7.15%.
For `O=C(/C=C/c1ccccc1)c1cccc([N+](=O)[O-])c1`, the growth inhibition was 26%.
Take `CC(=O)Oc1cc2c(cc1Cc1ccc3c(c1)OCO3)OCO2`: the growth inhibition is -18.6%.
Still for that read-out and setting: the value for `CC(C)(C)OC(=O)C(N)Cc1ccccc1` (stereo not given) was -5.8%; that for `CCCCOC(=O)NC(=O)c1cc2cc(I)cc(I)c2oc1=O` was 3.45%.
The same measure, in the same setting: in the case of `COC(=O)C[C@H](C)[C@H](C)CC(=O)O` it was -17.6%.
With `CCOc1ccc(C2Oc3c(cccc3OC)C=C2[N+](=O)[O-])cc1OCC` (stereo not given), the growth inhibition was 38.8%.
Same read-out and setting: the value for `C/C=C(/C)c1cccc(OCc2ccccc2)c1OCc1ccccc1` was -19.1%; that for `COc1ccc2nc(Cl)sc2c1` was 32.4%.
In the case of `O=C(N(Cc1ccccc1)c1ccccc1)C(Cl)(Cl)Cl`, the growth inhibition was 65.4%.
The same measure, in the same setting: in the case of `COc1ccc(-c2cc(-c3ccc(Cl)cc3)on2)cc1` it was -15.1%; in that of `c1ccc(CCN=C2c3ccccc3-n3cccc32)nc1`, 33.5%; in that of `CCCCC(C(O)c1ccc(C(C)C)cc1)N(CC)CC` (stereo not given), 56.2%.
Same read-out and setting: in the case of `COc1cc(C)nc2ccc(C(=O)c3ccccc3)cc12` it was 31%; in that of `O=C1SCC(O)=C1/C=N/Nc1nc2ccccc2o1`, -11.9%; in that of `COc1ccc(-c2nc(N)nc3c2CN(CCC(=O)O)C3=O)cc1`, 0.9%.
The same measure, in the same setting: in the case of `C/C(=N\NC(=S)Nc1ccc([N+](=O)[O-])cc1S(=O)(=O)O)c1ccccn1` it was 12.6%; in that of `CCN(CC)C(=O)C1CCCCN1` (stereo not given), 1.65%.
As to `O=c1[nH]c2c([N+](=O)[O-])cc(Cl)cc2nc1/C=C(\O)c1cccnc1`, the growth inhibition was 18.4%.
Still for that read-out and setting: in the case of `CC(=O)C(Cc1cccc([N+](=O)[O-])c1)Cc1cccc([N+](=O)[O-])c1` it was -3.7%.
On the same count and under the same terms, the value for `O=C1CSC(c2c(F)cccc2Cl)N1c1nncs1` (stereo not given) was 9.4%.
Take `COCCOCOC(C)(C)[C@H](CCO)O[Si](c1ccccc1)(c1ccccc1)C(C)(C)C`: the growth inhibition was 91.9% (active).
Turning to `C1=Cc2ccccc2Nc2ccccc21`, the growth inhibition is -1.9%.
With `COC(=O)c1ccc(SCCC2(COS(C)(=O)=O)OCCO2)cc1`, the growth inhibition is 18.6%.
For `COc1ccc(C(=O)/C=C/c2ccc(OC)c(OC)c2OC)c(O)c1`, the growth inhibition was 17.6%.
`CCC(C)(C)c1ccc(O)c(CNCCO)c1`: the growth inhibition is 26.8%.
As to `OC1CNC(=S)NC1`, the growth inhibition is -8.85%.
Take `c1ccc2c3[n+](ccc2c1)CCC[n+]1ccc2ccccc2c1-3`: the growth inhibition is 75.1% (active).
Same read-out and setting: the value for `C=C(C)COB(OCC(=C)C)OCC(=C)C` was -6.3%; that for `O=C(O)C(Cc1ccc(O)cc1)N=Cc1nc(-c2ccccc2)oc1O` (stereo not given) was -3.5%; that for `COc1cc2c(NCCCCCCO[N+](=O)[O-])ncnc2c(OC)c1OC` was 26.6%.
The same measure, in the same setting: in the case of `Nc1nc2ncc(CCCNc3ccc(C(=O)NC(CCC(=O)O)C(=O)O)cc3)nc2c(=O)[nH]1` (stereo not given) it was 33%.

Another assay in a line: NCI Yeast Anticancer Drug Screen. Data for the mec2-1 strain (AID 157). The settings on record: S. cerevisiae mec2-1 strain, at 50.0 µM, stronger effect = higher value. Summed up:
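Using mec2-1 yeast: add compound, measure growth, express inhibition versus vehicle-treated cultures.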
For the compound `CN(C)CCSc1nc2ccccc2o1`, the growth inhibition was 20.8%.
`COC(=O)[C@H](Cc1c[nH]c2ccccc12)NP(=O)(OCCC#N)OCC1OC(n2cc(C)c(=O)[nH]c2=O)CC1N=[N+]=[N-]` (stereo not given in full): the growth inhibition is -33.1%.
For the compound `CCOC1C=CCCO1` (stereo not given), the growth inhibition is -2.7%.
On the same count and under the same terms, in the case of `CC(C)(C)[Si](C)(C)OCC1OC(n2cc(I)c(=O)[nH]c2=O)C(O[Si](C)(C)C(C)(C)C)C1O[Si](C)(C)C(C)(C)C` (stereo not given) it was -16%; in that of `CCCCCCCCCCCC(=O)N(CCOC(=O)c1ccccc1)CCc1ccccc1`, 9.45%.
Take `Cc1cc(C)nc(NS(=O)(=O)c2ccc(NC(=O)c3ccncc3)cc2)n1`: the growth inhibition was -17.1%.
With `O=C(OCc1ccccc1)N(CCCCN(CCCNC(=O)C(F)(F)F)C(=O)OCc1ccccc1)CCCNC(=O)C(F)(F)F`, the growth inhibition was -9.7%.
`COc1ccc(CC[n+]2cccc(/C(=N/O)c3ccccc3)c2)cc1OC`: the growth inhibition was -8.3%.
Still for that read-out and setting: in the case of `CC(=O)Oc1cccc2cc3cc(C)cc(OC(C)=O)c3c(OC(C)=O)c12` it was 3.8%; in that of `O=C(/C=C/c1ccccc1)c1cccc([N+](=O)[O-])c1`, 14.6%; in that of `CC(=O)Oc1cc2c(cc1Cc1ccc3c(c1)OCO3)OCO2`, -17.2%.
Same read-out and setting: the value for `CC(C)(C)OC(=O)C(N)Cc1ccccc1` (stereo not given) was -6.6%; that for `CCCCOC(=O)NC(=O)c1cc2cc(I)cc(I)c2oc1=O` was 5.8%; that for `COC(=O)C[C@H](C)[C@H](C)CC(=O)O` was -19.9%.
Still for that read-out and setting: in the case of `CCOc1ccc(C2Oc3c(cccc3OC)C=C2[N+](=O)[O-])cc1OCC` (stereo not given) it was 38.9%; in that of `C/C=C(/C)c1cccc(OCc2ccccc2)c1OCc1ccccc1`, 9.35%.
As for `COc1ccc2nc(Cl)sc2c1`, the growth inhibition was -17.6%.
The same measure, in the same setting: in the case of `O=C(N(Cc1ccccc1)c1ccccc1)C(Cl)(Cl)Cl` it was 76.8% (active); in that of `COc1ccc(-c2cc(-c3ccc(Cl)cc3)on2)cc1`, 11.2%.
Same read-out and setting: in the case of `c1ccc(CCN=C2c3ccccc3-n3cccc32)nc1` it was 0.95%; in that of `CCCCC(C(O)c1ccc(C(C)C)cc1)N(CC)CC` (stereo not given), 34.1%.
For `COc1cc(C)nc2ccc(C(=O)c3ccccc3)cc12`, the growth inhibition is 6.1%.
On the same count and under the same terms, in the case of `O=C1SCC(O)=C1/C=N/Nc1nc2ccccc2o1` it was 6.45%; in that of `COc1ccc(-c2nc(N)nc3c2CN(CCC(=O)O)C3=O)cc1`, -18.2%; in that of `C/C(=N\NC(=S)Nc1ccc([N+](=O)[O-])cc1S(=O)(=O)O)c1ccccn1`, 20.4%.
`CCN(CC)C(=O)C1CCCCN1` (stereo not given): the growth inhibition was 2.6%.
Same read-out and setting: in the case of `O=c1[nH]c2c([N+](=O)[O-])cc(Cl)cc2nc1/C=C(\O)c1cccnc1` it was 0.7%.
On to `CC(=O)C(Cc1cccc([N+](=O)[O-])c1)Cc1cccc([N+](=O)[O-])c1`, for which the growth inhibition is -7.8%.
Still for that read-out and setting: the value for `O=C1CSC(c2c(F)cccc2Cl)N1c1nncs1` (stereo not given) was -2%.
As to `COCCOCOC(C)(C)[C@H](CCO)O[Si](c1ccccc1)(c1ccccc1)C(C)(C)C`, the growth inhibition is 96.5% (active).
Turning to `C1=Cc2ccccc2Nc2ccccc21`, the growth inhibition was -7.35%.
With `COC(=O)c1ccc(SCCC2(COS(C)(=O)=O)OCCO2)cc1`, the growth inhibition was -16.9%.
In the case of `COc1ccc(C(=O)/C=C/c2ccc(OC)c(OC)c2OC)c(O)c1`, the growth inhibition is 1.4%.
Still for that read-out and setting: in the case of `CCC(C)(C)c1ccc(O)c(CNCCO)c1` it was -2.55%.
Still for that read-out and setting: the value for `OC1CNC(=S)NC1` was -10.2%; that for `c1ccc2c3[n+](ccc2c1)CCC[n+]1ccc2ccccc2c1-3` was 38%.
On the same count and under the same terms, in the case of `C=C(C)COB(OCC(=C)C)OCC(=C)C` it was -25.4%; in that of `O=C(O)C(Cc1ccc(O)cc1)N=Cc1nc(-c2ccccc2)oc1O` (stereo not given), -3.5%; in that of `COc1cc2c(NCCCCCCO[N+](=O)[O-])ncnc2c(OC)c1OC`, -5.7%.
In the case of `Nc1nc2ncc(CCCNc3ccc(C(=O)NC(CCC(=O)O)C(=O)O)cc3)nc2c(=O)[nH]1` (stereo not given), the growth inhibition was 15.4%.
